# Test results as given in PubChem BioAssay (NCATS).
# Inconclusive results are not listed. A call without a number means that no potency is given here. The source made the active and inactive calls. The call rests on the fitted dose curve; in most records, active means well fitted inhibition curve with a large enough effect; inconclusive means small, poorly fitted or top-dose-only effect; inactive means flat fitted curve, though single readings scatter.
# Biological target: Glutathione peroxidase 1 (Homo sapiens) (UniProt P07203)
# Experiment: Primary qHTS Assay for Inhibitors of Recombinant Selenoprotein Glutathione Peroxidase 1 (GPX1) (AID 1845191)
# Conditions: recombinant GPX1, GR-coupled NADPH fluorescence, 15 min; series mostly up to 48.8 µM
# Procedure, shortened: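 GR-coupled readout: NADPH consumption tracked by fluorescence, ex 340/em 450 nm, at t=0 and after 15 min at RT. Final mix 10 nM GPX1, 1 mM GSH, 0.5 mM CHP, 0.5 mM NADPH, 100 nM GR, 0.01% BSA, following 30 min enzyme–compound preincubation.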
# Further: nearly all actives have a fitted effect of over 65% in size.
# Sequence of Glutathione peroxidase 1 (Homo sapiens) (P07203 whole entry, looked up): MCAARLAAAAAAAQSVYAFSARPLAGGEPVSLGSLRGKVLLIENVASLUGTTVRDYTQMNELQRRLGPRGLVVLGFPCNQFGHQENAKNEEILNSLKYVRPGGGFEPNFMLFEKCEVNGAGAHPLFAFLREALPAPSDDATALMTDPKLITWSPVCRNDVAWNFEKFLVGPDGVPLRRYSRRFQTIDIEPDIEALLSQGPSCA
row,Compound,Potency
1,Cc1ccccc1/C=C/C1=NCCN1,inactive
2,COC(=O)[C@H](NC(=O)c1cc(-c2ccccc2)nc2ccccc12)c1ccccc1,inactive
3,CNc1cc(NS(=O)(=O)c2ccc(N)cc2)nc(NC)n1,inactive
4,CCSC(=N)N,inactive
5,O=c1ccn([C@@H]2O[C@H](COP(=O)(O)OP(=O)(O)O)[C@@H](O)[C@H]2O)c(=O)[nH]1,inactive
6,O=c1ccc2c(OCCCCc3ccccc3)c3ccoc3cc2o1,inactive
7,NC(=O)CNCCC(c1ccccc1)c1ccccc1,inactive
8,[N-]=[N+]=Nc1ccc(C(=O)CSC[C@H](NC(=O)CC[C@H](N)C(=O)O)C(=O)NCC(=O)O)cc1,inactive
9,NC(N)=NC(N)=Nc1cccc(Cl)c1,inactive
10,Nc1ccc2c3c(cccc13)C(=O)NC2=O,inactive
11,C[C@H]1CC2C3CCC4=CC(=O)C=C[C@]4(C)[C@@]3(Cl)[C@@H](O)C[C@]2(C)[C@@]1(O)C(=O)CO (some centres not stated),inactive
12,Nc1ncnc2c1nc(Br)n2C1OC2COP(=O)(O)O[C@@H]2C1O (some centres not stated),inactive
13,O=S(=O)(c1cccc2c(Cl)cccc12)N1CCCNCC1,inactive
14,N[C@@H](CCCC(=O)O)C(=O)O,inactive
15,C#CC(N)CCC(=O)O (configuration not stated),inactive
16,Brc1c(Br)c(Br)c2[nH]cnc2c1Br,inactive
17,CCCc1c(-c2ccc(O)cc2)nn(-c2ccc(O)cc2)c1-c1ccc(O)cc1,inactive
18,N[C@@H](CS(=O)O)C(=O)O,inactive
19,C[C@H](NC(=O)/C(C#N)=C/c1ccc(O)c(O)c1)c1ccccc1,inactive

# Biological target: Phospholipid hydroperoxide glutathione peroxidase GPX4 (Homo sapiens) (UniProt P36969)
# Experiment: Primary qHTS Assay for Inhibitors of Recombinant Selenoprotein Glutathione Peroxidase 4 (GPX4) (AID 1845192); further: potency means the concentration at half of the fitted maximal effect
# Conditions: recombinant GPX4, GR-coupled NADPH fluorescence, 15 min; series mostly up to 50 µM
# Procedure, shortened: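 Steps: GPX4 plus compound, 30 min RT; add GR/GSH/NADPH master mix; start with cumene hydroperoxide; read 340/450 nm fluorescence at 0 and 15 min. Finals were 200 nM GPX4, 1 mM GSH, 0.5 mM CHP, 0.5 mM NADPH, 100 nM GR.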
# Sequence of Phospholipid hydroperoxide glutathione peroxidase GPX4 (Homo sapiens) (P36969 whole entry, looked up): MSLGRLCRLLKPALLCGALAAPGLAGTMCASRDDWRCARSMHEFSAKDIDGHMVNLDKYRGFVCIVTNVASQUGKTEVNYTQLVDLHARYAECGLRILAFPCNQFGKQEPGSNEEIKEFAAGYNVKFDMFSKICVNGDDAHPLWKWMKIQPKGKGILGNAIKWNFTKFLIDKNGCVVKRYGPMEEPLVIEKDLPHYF
row,Compound,Potency
1,NC1CONC1=O (configuration not stated),inactive
2,N[C@@H](Cc1c[nH]c2ccccc12)C(=O)O,inactive
3,Cn1c(=O)c2[nH]c(-c3ccc(S(=O)(=O)O)cc3)nc2n(C)c1=O,11.2 µM (active)
4,CCCC[C@@]1(C2CCCC2)Cc2cc(OCC(=O)O)c(Cl)c(Cl)c2C1=O,inactive
5,CC1=C(C(=O)O)N2C(=O)[C@@H](NC(=O)C(N)C3=CCC=CC3)[C@H]2SC1 (some centres not stated),inactive
6,Cc1nc2c(OCc3ccccc3)cccn2c1CC#N,inactive
7,c1ccc(C(NCCNC(c2ccccc2)c2ccccc2)c2ccccc2)cc1,inactive
8,Cc1cccc(C2CN(C)CCc3c2cc(O)c(O)c3Cl)c1 (configuration not stated),inactive
9,CCN1C(=O)C=CC1=O,inactive
10,Oc1ccc(/C=C/c2ccc(/C=C/c3ccc(O)cc3)c(Br)c2)cc1,inactive
11,COc1ccccc1N1CCN(CCN(C(=O)c2ccc(F)cc2)c2ccccn2)CC1,inactive
12,Nc1ccc(CCNc2ncnc3c2ncn3C2OC(CO)C(O)C2O)cc1 (configuration not stated),inactive
13,CC#CCOC(=O)c1c(C)nc2sc3c(c2c1N)CCC(O)C3 (configuration not stated),inactive
14,CCCCCC[C@@H]([C@@H](C)O)n1cnc2c(N)ncnc21,inactive
15,COc1cc(N)c(Cl)cc1C(=O)OCCN1CCCCC1,inactive
16,CNCCNS(=O)(=O)c1cccc2cnccc12,inactive
17,CCCN(CCc1ccccc1)C1CCc2c(O)cccc2C1 (configuration not stated),inactive
18,COc1ccccc1N1CCN(CCCCNC(=O)c2ccc3ccccc3c2)CC1,inactive
19,CSc1nc(N)c2ncn([C@@H]3O[C@H](COP(=O)(O)OP(=O)(O)O)C(O)[C@H]3O)c2n1 (some centres not stated),inactive

row,Compound,Potency
1,Cc1ccccc1/C=C/C1=NCCN1,inactive
2,COC(=O)[C@H](NC(=O)c1cc(-c2ccccc2)nc2ccccc12)c1ccccc1,inactive
3,CNc1cc(NS(=O)(=O)c2ccc(N)cc2)nc(NC)n1,inactive
4,CCSC(=N)N,inactive
5,O=c1ccn([C@@H]2O[C@H](COP(=O)(O)OP(=O)(O)O)[C@@H](O)[C@H]2O)c(=O)[nH]1,inactive
6,O=c1ccc2c(OCCCCc3ccccc3)c3ccoc3cc2o1,inactive
7,NC(=O)CNCCC(c1ccccc1)c1ccccc1,inactive
8,[N-]=[N+]=Nc1ccc(C(=O)CSC[C@H](NC(=O)CC[C@H](N)C(=O)O)C(=O)NCC(=O)O)cc1,inactive
9,NC(N)=NC(N)=Nc1cccc(Cl)c1,inactive
10,Nc1ccc2c3c(cccc13)C(=O)NC2=O,inactive
11,C[C@H]1CC2C3CCC4=CC(=O)C=C[C@]4(C)[C@@]3(Cl)[C@@H](O)C[C@]2(C)[C@@]1(O)C(=O)CO (some centres not stated),inactive
12,Nc1ncnc2c1nc(Br)n2C1OC2COP(=O)(O)O[C@@H]2C1O (some centres not stated),inactive
13,O=S(=O)(c1cccc2c(Cl)cccc12)N1CCCNCC1,inactive
14,N[C@@H](CCCC(=O)O)C(=O)O,inactive
15,C#CC(N)CCC(=O)O (configuration not stated),inactive
16,Brc1c(Br)c(Br)c2[nH]cnc2c1Br,inactive
17,CCCc1c(-c2ccc(O)cc2)nn(-c2ccc(O)cc2)c1-c1ccc(O)cc1,inactive
18,N[C@@H](CS(=O)O)C(=O)O,inactive
19,C[C@H](NC(=O)/C(C#N)=C/c1ccc(O)c(O)c1)c1ccccc1,inactive
